{"source": "PubChem BioAssay (EPA / NIEHS)", "note": "Where “and” joins values, the source holds several entries; their conditions need not be identical. Equal values may be shown once. Records with an inconclusive call do not appear. Some structures have more than one record in an assay (separate samples or runs), and their calls can disagree. Calls of active or inactive are those of the source. Rule for the calls: active = hit-call score of the fitted dose curve at least 0.9, where 1 is the maximum; inconclusive = response in the unintended direction; inactive = score below 0.9."}
{"test_system": "not listed separately", "test": "TOX21_p53_BLA_p5_viability: Viability Assessment in the Tox21 HCT-116 p53 Agonism Beta-lactamase Assay, Phase 5 (AID 2283600)", "procedure,_shortened": "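Seeded cells (4000/well) settle 5 h before compound addition. Plates then incubate 16 h at 37C, receive FRET substrate for 2 h, and finally CellTiter-Glo, with luminescence measured after a 30 min room-temperature incubation.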"}
{"molecule": "CNC(=O)C[C@@H](N)C(=O)N[C@@H](C(=O)N[C@@H]1C(=O)N2[C@@H]1SC(C)(C)[C@@H]2C(=O)O)c1ccc(O)cc1", "outcome": "inactive"}
{"molecule": "N=C(N)N", "outcome": "inactive"}
{"molecule": "CCCCCCCCCCCCC(=O)O", "outcome": "inactive"}
{"molecule": "OCCN1C[C@H](O)[C@@H](O)[C@H](O)[C@H]1CO", "outcome": "inactive"}
{"molecule": "Cc1ccc(NC(=O)N(C)C)cc1NC(=O)N(C)C", "outcome": "inactive"}
{"molecule": "OCCN1CCN(CCCN2c3ccccc3C=Cc3ccccc32)CC1", "outcome": "inactive"}
{"molecule": "NC(=O)CCCCC(N)=O", "outcome": "inactive"}
{"molecule": "NC/C=C/C(=O)O", "outcome": "inactive"}
{"molecule": "Oc1cccc(-c2c3nc(c(-c4cccc(O)c4)c4ccc([nH]4)c(-c4cccc(O)c4)c4nc(c(-c5cccc(O)c5)c5ccc2[nH]5)CC4)C=C3)c1", "AC50": "42.9 µM (active)", "outcome": "inactive"}
{"molecule": "CCOC(=O)[C@H](CCc1ccccc1)N[C@@H](C)C(=O)N1Cc2ccccc2C[C@H]1C(=O)O", "outcome": "inactive"}
{"molecule": "NCCS", "outcome": "inactive"}
{"molecule": "O=C(O)CONC(=O)c1ccccc1", "outcome": "inactive"}
{"molecule": "C[N+](C)(C)CCCCCCCCCC[N+](C)(C)C", "outcome": "inactive"}
{"molecule": "CCCCOC(=O)CO", "outcome": "inactive"}
{"molecule": "CCC(C)(C)OC(=O)N[C@@H](Cc1c[nH]c2ccccc12)C(=O)N[C@@H](CCSC)C(=O)N[C@@H](CC(=O)O)C(=O)N[C@@H](Cc1ccccc1)C(N)=O", "outcome": "inactive"}
{"molecule": "CC(C)N=c1cc2n(-c3ccc(Cl)cc3)c3ccccc3nc-2cc1Nc1ccc(Cl)cc1", "outcome": "inactive"}
{"molecule": "CC(C)(C)CC(C)(C)c1cc(Cc2cc(C(C)(C)CC(C)(C)C)cc(-n3nc4ccccc4n3)c2O)c(O)c(-n2nc3ccccc3n2)c1", "outcome": "inactive"}
{"molecule": "CCN(CC)CCNC(=O)c1cc(Br)c(N)cc1OC", "outcome": "inactive"}
{"molecule": "O=C(O)c1cc(=O)c2ccccc2o1", "outcome": "inactive"}
{"molecule": "CC(C)(C)NC[C@H](O)COc1cccc2c1CCCC2=O", "outcome": "inactive"}
{"molecule": "CN1CCN(CCCN2c3ccccc3Sc3ccc(C(F)(F)F)cc32)CC1", "outcome": "inactive"}
{"molecule": "CCNC(=O)/C=C/c1cccc(Br)c1", "outcome": "inactive"}
{"target": "Cellular tumor antigen p53 (Homo sapiens) (UniProt P04637)", "sequence (P04637 whole entry, looked up)": "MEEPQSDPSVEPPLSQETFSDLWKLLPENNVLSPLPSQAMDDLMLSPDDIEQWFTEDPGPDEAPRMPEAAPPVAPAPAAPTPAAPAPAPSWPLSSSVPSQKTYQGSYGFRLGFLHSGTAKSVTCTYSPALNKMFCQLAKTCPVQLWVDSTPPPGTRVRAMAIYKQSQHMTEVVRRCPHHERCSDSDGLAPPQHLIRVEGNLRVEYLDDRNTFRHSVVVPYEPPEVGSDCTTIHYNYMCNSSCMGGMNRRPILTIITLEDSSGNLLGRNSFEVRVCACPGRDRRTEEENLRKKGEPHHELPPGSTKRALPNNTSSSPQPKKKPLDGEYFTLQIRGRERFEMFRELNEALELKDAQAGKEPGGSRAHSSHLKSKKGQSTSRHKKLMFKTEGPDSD", "test": "TOX21_p53_BLA_p4_ratio: Tox21 HCT-116 p53 Agonism Beta-lactamase Assay, Ratio, Phase 4 (AID 2283601)", "procedure,_shortened": "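HCT116 cells carrying an inducible beta-lactamase reporter were plated at 4000 cells/well, rested 5 h, then exposed to compounds in DMSO (217-fold dilution) for 16 h at 37C. CCF4-AM substrate was loaded 2 h at room temperature; 460/530 nm emission ratio scored gain-of-signal versus DMSO.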"}
{"molecule": "CNC(=O)C[C@@H](N)C(=O)N[C@@H](C(=O)N[C@@H]1C(=O)N2[C@@H]1SC(C)(C)[C@@H]2C(=O)O)c1ccc(O)cc1", "outcome": "inactive"}
{"molecule": "N=C(N)N", "outcome": "inactive"}
{"molecule": "Cn1cc(S(C)=O)c(=O)c2ccc(F)cc21", "note": "(configuration not stated)", "outcome": "inactive"}
{"molecule": "COc1cc([C@H]2Oc3cc([C@H]4Oc5cc(O)cc(O)c5C(=O)[C@@H]4O)ccc3O[C@@H]2CO)ccc1O", "AC50": "87.1 µM (active)"}
{"molecule": "CCCCCCCN", "outcome": "inactive"}
{"molecule": "OCCN1CCN(CCCN2c3ccccc3C=Cc3ccccc32)CC1", "outcome": "inactive"}
{"molecule": "NC/C=C/C(=O)O", "outcome": "inactive"}
{"molecule": "Oc1cccc(-c2c3nc(c(-c4cccc(O)c4)c4ccc([nH]4)c(-c4cccc(O)c4)c4nc(c(-c5cccc(O)c5)c5ccc2[nH]5)CC4)C=C3)c1", "AC50": "24.5 µM (active) and 36.4 µM (active)"}
{"molecule": "O=C(O)c1ccc(NC2OC[C@@H](O)[C@H](O)[C@H]2O)cc1", "note": "(some centres not stated)", "outcome": "inactive"}
{"molecule": "O=[N+]([O-])c1ccc(/C=N\\O)o1", "outcome": "inactive"}
{"molecule": "NCCS", "outcome": "inactive"}
{"molecule": "CN(C)CCc1c[nH]c2ccc(Cn3cncn3)cc12", "outcome": "inactive"}
{"molecule": "C[N+](C)(C)CCCCCCCCCC[N+](C)(C)C", "outcome": "inactive"}
{"molecule": "CCCCOC(=O)CO", "outcome": "inactive"}
{"molecule": "CCC(C)(C)OC(=O)N[C@@H](Cc1c[nH]c2ccccc12)C(=O)N[C@@H](CCSC)C(=O)N[C@@H](CC(=O)O)C(=O)N[C@@H](Cc1ccccc1)C(N)=O", "outcome": "inactive"}
{"molecule": "CCN(CC)CCNC(=O)c1cc(Br)c(N)cc1OC", "outcome": "inactive"}
{"molecule": "O=C(O)c1cc(=O)c2ccccc2o1", "outcome": "inactive"}
{"molecule": "O=c1[nH]cnc2nc[nH]c12", "outcome": "inactive"}
{"molecule": "CN1CCN(CCCN2c3ccccc3Sc3ccc(C(F)(F)F)cc32)CC1", "AC50": "43.1 µM (active)"}
